Compounds with a hit are over-represented: about 1.3% of the library has one in this group of screens.
SRC2 inh: inhibition of GAL4-SRC2 driven luciferase reporter, primary screen, SRC2 inhibitor project, cell-based, luminescence. Nuclear receptor coactivator 2 (Homo sapiens), Q15596. HEK293 GAL4-SRC2 luciferase reporter. inhibition, % at 9 µM. 370,000 compounds, 0.17% hits. AID 651957, 2012;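 active = inhibition above the mean inhibition of all tested compounds plus 3 SD, set per campaign, cut at about 52% in these data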
Target sequence (Q15596 whole entry, looked up, the tested form may be a part): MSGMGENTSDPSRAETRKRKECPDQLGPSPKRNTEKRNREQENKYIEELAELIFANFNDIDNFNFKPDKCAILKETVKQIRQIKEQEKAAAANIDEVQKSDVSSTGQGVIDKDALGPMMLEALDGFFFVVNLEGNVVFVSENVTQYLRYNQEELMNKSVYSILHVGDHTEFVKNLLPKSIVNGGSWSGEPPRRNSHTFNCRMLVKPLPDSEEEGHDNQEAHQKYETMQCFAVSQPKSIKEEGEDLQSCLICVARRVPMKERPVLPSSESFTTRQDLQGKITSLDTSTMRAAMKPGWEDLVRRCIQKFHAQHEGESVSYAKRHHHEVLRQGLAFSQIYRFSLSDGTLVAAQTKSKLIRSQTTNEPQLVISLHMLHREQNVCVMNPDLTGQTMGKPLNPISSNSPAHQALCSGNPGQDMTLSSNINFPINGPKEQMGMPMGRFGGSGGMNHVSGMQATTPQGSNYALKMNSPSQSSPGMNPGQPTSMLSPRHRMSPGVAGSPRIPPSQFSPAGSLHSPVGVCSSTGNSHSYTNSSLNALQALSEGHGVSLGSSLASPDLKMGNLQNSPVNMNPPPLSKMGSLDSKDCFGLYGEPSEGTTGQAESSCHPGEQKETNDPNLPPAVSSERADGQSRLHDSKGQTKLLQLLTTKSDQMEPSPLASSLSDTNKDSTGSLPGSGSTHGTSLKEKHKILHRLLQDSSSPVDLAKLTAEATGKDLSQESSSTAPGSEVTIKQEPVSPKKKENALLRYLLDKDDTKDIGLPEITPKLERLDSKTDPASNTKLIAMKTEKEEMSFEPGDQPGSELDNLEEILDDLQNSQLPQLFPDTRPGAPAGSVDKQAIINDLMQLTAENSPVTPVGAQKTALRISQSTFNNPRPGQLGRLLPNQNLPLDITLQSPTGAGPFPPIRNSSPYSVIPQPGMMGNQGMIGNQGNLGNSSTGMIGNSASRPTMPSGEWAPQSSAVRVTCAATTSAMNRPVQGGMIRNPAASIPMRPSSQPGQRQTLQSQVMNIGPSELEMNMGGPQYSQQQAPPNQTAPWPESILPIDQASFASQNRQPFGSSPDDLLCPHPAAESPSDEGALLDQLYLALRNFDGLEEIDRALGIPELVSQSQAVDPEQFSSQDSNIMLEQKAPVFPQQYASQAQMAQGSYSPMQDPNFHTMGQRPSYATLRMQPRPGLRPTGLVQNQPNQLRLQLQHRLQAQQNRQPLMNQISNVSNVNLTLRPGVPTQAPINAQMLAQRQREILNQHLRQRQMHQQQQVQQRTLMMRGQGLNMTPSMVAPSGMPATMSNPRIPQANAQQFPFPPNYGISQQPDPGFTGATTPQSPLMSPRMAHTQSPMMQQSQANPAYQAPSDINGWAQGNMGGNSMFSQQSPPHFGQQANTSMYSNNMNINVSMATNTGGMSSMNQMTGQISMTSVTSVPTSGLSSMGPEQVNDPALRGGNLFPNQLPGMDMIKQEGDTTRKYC
NCOA1 inh: SRC1 coactivator transcriptional activity inhibitors, primary screen, cell-based, luminescence; Nuclear receptor coactivator 1 (Homo sapiens), Q15788; HEK293 GAL4-SRC1 luciferase reporter; inhibition, % at 3.6 µM; 360,000 compounds, 0.12% hits;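 active = inhibition above the campaign mean plus 3 SD, with each screening campaign given its own cutoff, cut at about 60% in these data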
SRC3 inh: SRC3 coactivator transcriptional activity inhibitors, primary screen, cell-based, luminescence; 360,000 compounds, 0.17% hits; inhibition, % at 3.6 µM; HEK293 GAL4-SRC3 luciferase reporter;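 active = inhibition above a per-campaign cutoff, the mean of all compounds plus 3 SD, cut at about 60% in these data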;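 also: higher means less SRC3-driven luciferase light from the GAL4 reporter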
NR2F2 inh: NR2F2 transcriptional activity inhibitors, primary screen, cell-based, luciferase reporter, HEK293T, luminescence. COUP transcription factor 2 (Homo sapiens), P24468. HEK293T NGFI-A luciferase reporter. inhibition, % at 8.6 µM. 370,000 compounds, 0.7% hits;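 active = inhibition above a per-plate cutoff, mean inhibition of test wells between control levels plus 3 SD, cut at about 38% in these data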;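 also: cells cotransfected with COUP-TFII expression vector driving the NGFI-A reporter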
NR5A2 inv ag: LRH-1 (NR5A2) inverse agonists, primary screen, cell-based, luminescence, HEK293T, StAR-luciferase reporter; Nuclear receptor subfamily 5 group A member 2 (Homo sapiens), O00482; LRH-1 transfected, 24 h; inhibition, % at 3.6 µM; 360,000 compounds, 0.13% hits; AID 602396, 2012;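 active = inhibition above the mean inhibition of all tested compounds plus 3 SD, cut at about 73% in these data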
Gli-Sufu antag: Gli-Sufu pathway antagonists, primary screen, luciferase luminescence, Sufu-KO-LIGHT cells, uHTS | Sufu-KO-LIGHT fibroblasts, Gli luciferase reporter luminescence | inhibition, % at 5 µM | 340,000 compounds, 0.74% hits | AID 588413, 2011;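 active = inhibition above about 55%, limit read from the data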
Gal4-VP16 ctr: Gal4-VP16 luciferase reporter inhibitors, counter-screen for COUP-TFII antagonist project, cell-based, luminescence, HEK293. shares compounds with NR2F2 inh. inhibition, % at 8.5 µM. 2,500 compounds, 25% hits. AID 687007, 2013; in the data active = inhibition above about 13%
COUP-TFII conf: NR2F2 transcriptional activity inhibitors, confirmation, cell-based, luciferase reporter, HEK293, triplicate | shares compounds with NR2F2 inh | inhibition, % at 8.5 µM | 2,500 compounds, 45% hits | HEK293 NGFI-A luciferase reporter, luminescence;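 active = mean inhibition over three repeats above a set limit taken from the earlier primary screen, cut at about 38% in these data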
Large screens that a line does not name were inactive (follow-up assays come after a bar, where shown); ! = not active in a repeat.

C=CCc1c(OC(C)=O)c2ccccc2n(C)c1=O	NR2F2 inh 39.8 | Gal4-VP16 ctr inactive | COUP-TFII conf inactive
CCN(CC(=O)Nc1c(F)cccc1F)C(=O)CSCC(=O)Nc1cc(C)on1	none
COc1ccc(-c2cscc2N)cc1	none (no result: NCOA1 inh, SRC3 inh, NR5A2 inv ag, Gli-Sufu antag)
Cn1nc(C(C)(C)C)cc1C(=O)N1CCCCC1c1cc(C(=O)Nc2ccc(F)c(Cl)c2)no1 (stereo not drawn)	NR2F2 inh 41.0 (no result: Gli-Sufu antag) | Gal4-VP16 ctr inactive | COUP-TFII conf inactive
Cc1c(C)n(Cc2ccc(-c3ccccc3C(=O)O)cc2)c2ccc(C(=O)N[C@@H](C)c3ccc(Br)cc3)cc12	none (no result: NCOA1 inh, SRC3 inh, NR5A2 inv ag, Gli-Sufu antag)
CCN(c1ccccc1)S(=O)(=O)c1cc(C(=O)Nc2ccc(F)c(F)c2)ccc1F	NR2F2 inh 44 | Gal4-VP16 ctr inactive | COUP-TFII conf inactive
O=C(NCc1ccccc1)[C@@H]1CCCN1C(=O)[C@H]1CCCN1C(=O)c1ccc(F)cc1F	none (no result: NCOA1 inh, SRC3 inh, NR5A2 inv ag, Gli-Sufu antag)
CCOC(=O)Cc1ccc(NC(=O)c2ccccc2Br)cc1	none
Cc1ccc(OCc2nnc(SCC(=O)Nc3ccc(OCc4ccccc4)cc3)n2-c2ccc(Cl)cc2)cc1	none (no result: NCOA1 inh, SRC3 inh, NR5A2 inv ag, Gli-Sufu antag)
O=C1C2C3C=CC(C3)C2C(=O)N1c1ccc(-c2nc(-c3ccccc3)nc3ccccc23)cc1 (stereo not drawn)	none (no result: NCOA1 inh, SRC3 inh, NR5A2 inv ag, Gli-Sufu antag)
COc1ccc(NC(=O)NCCCN2CCN(c3ccc(F)cc3)CC2)cc1OC	none (no result: NCOA1 inh, SRC3 inh, NR5A2 inv ag, Gli-Sufu antag)
O=C(N[C@H](C(=O)N1CCC[C@H]1C(=O)NC1CCCC1)C1CCCCC1)c1ccc(Cl)cc1Cl	none (no result: NCOA1 inh, SRC3 inh, NR5A2 inv ag, Gli-Sufu antag)
CCn1c2ccccc2c2cc(NC(=O)COC(=O)c3cc(F)ccc3C)ccc21	none (no result: NCOA1 inh, SRC3 inh, NR5A2 inv ag, Gli-Sufu antag)
Cc1ccc(CN2CC=CS2(=O)=O)cc1	none (no result: NCOA1 inh, SRC3 inh, NR5A2 inv ag, Gli-Sufu antag)
CNc1nc2c(c(=O)n(C)c(=O)n2C)n1Cc1ccccc1	NR2F2 inh 41.3 | Gal4-VP16 ctr inactive | COUP-TFII conf inactive
CCCC1CCC2(CCCN2CCOC(=O)Nc2ccc(OC)cc2)CC1 (stereo not drawn)	none (no result: SRC2 inh, NCOA1 inh, SRC3 inh, NR5A2 inv ag, Gli-Sufu antag)
CCNC(=O)C1(C)CCCN(C(=O)c2ccc3sccc3c2)C1 (stereo not drawn)	none (no result: Gli-Sufu antag)
C#CCN1CC(N(C)CCOC(=O)c2ccc(F)cc2)CS1(=O)=O (stereo not drawn)	none (no result: NCOA1 inh, SRC3 inh, NR5A2 inv ag, Gli-Sufu antag)
Cc1cccc(Cn2c(NCCO)nc3c2c(=O)n(C)c(=O)n3C)c1	NR2F2 inh 51.8 | Gal4-VP16 ctr inactive | COUP-TFII conf inactive
COc1ccc(CCNc2ncnc3cc(OC)c(OC)cc23)cc1OC	none
O=C(NC1=NCCS1)C1COc2ccccc2O1 (stereo not drawn)	SRC2 inh 57.4, NR2F2 inh 48.8 | Gal4-VP16 ctr 18.6 | COUP-TFII conf 49.2
O=C(c1cc(COc2ccc3ncccc3c2)on1)N1CCC[C@H]1CO	NR2F2 inh 38 | Gal4-VP16 ctr inactive | COUP-TFII conf inactive
Cn1cnnc1Sc1nc([N+](=O)[O-])nn1C	none
O=C(Nc1ccc(F)c(Cl)c1)C1Cc2c(-c3ccco3)ccnc2O1 (stereo not drawn)	NR2F2 inh 40.6 (no result: Gli-Sufu antag) | Gal4-VP16 ctr inactive | COUP-TFII conf inactive
CCOc1ccc(CCNC(=O)c2ccc3[nH]ccc3c2)cc1OCC	NR2F2 inh 41 (no result: SRC2 inh, NCOA1 inh, SRC3 inh, NR5A2 inv ag, Gli-Sufu antag) | Gal4-VP16 ctr inactive | COUP-TFII conf inactive
O=C(Nc1nc(-c2ccc(S(=O)(=O)N3CCOCC3)cc2)cs1)c1ccccc1	NR2F2 inh 67.7 | Gal4-VP16 ctr 18.1! | COUP-TFII conf 37.5
CCN(CC)S(=O)(=O)c1cc(NC(=O)c2ccc(-n3cncn3)c([N+](=O)[O-])c2)ccc1C	NR2F2 inh 54 | Gal4-VP16 ctr inactive | COUP-TFII conf inactive
CCOC(=O)[C@@]12CCC3=C1N(CCC3)C(=O)[C@H](CC(=O)N1CCCCC1)C2	none (no result: NCOA1 inh, SRC3 inh, NR5A2 inv ag, Gli-Sufu antag)
COc1ccc(-c2cc(C(=O)NN=Cc3ccccc3[N+](=O)[O-])[nH]n2)cc1	none (no result: NCOA1 inh, SRC3 inh, NR5A2 inv ag, Gli-Sufu antag)
COc1cc(OC)c(N(C)S(=O)(=O)c2cccc(C(=O)OCC(=O)c3c[nH]c4ccccc34)c2)cc1Cl	NR2F2 inh 62.2 | Gal4-VP16 ctr inactive | COUP-TFII conf 53.2
Cc1ccsc1C=Nn1c(-c2n[nH]c3c2CCC3)n[nH]c1=S	none (no result: NCOA1 inh, SRC3 inh, NR5A2 inv ag, Gli-Sufu antag)
CCN(C(=O)C1CCN(c2nc(-c3ccc(OC)cc3)no2)CC1)c1ccc(OC)cc1	NR2F2 inh 52 | Gal4-VP16 ctr inactive | COUP-TFII conf inactive
CC(=O)c1ccc(OCCCC(=O)Nc2ccc(C)c(S(=O)(=O)N3CCCCC3)c2)cc1	NR2F2 inh 61 | Gal4-VP16 ctr inactive | COUP-TFII conf 40
S=C(Nc1cc(Cl)cc(Cl)c1)NC(c1ccccc1)c1ccccc1	NR2F2 inh 57 (no result: SRC2 inh, NCOA1 inh, SRC3 inh, NR5A2 inv ag, Gli-Sufu antag) | Gal4-VP16 ctr inactive | COUP-TFII conf inactive
COc1ccc(C(=O)C2CCN(C(=S)NCCc3ccc(OC)c(OC)c3)CC2)cc1	NR2F2 inh 44 | Gal4-VP16 ctr inactive | COUP-TFII conf inactive
CC1Cc2ccccc2N1c1ncnc(N)c1[N+](=O)[O-] (stereo not drawn)	SRC2 inh 72.5, NCOA1 inh 65.8, SRC3 inh 64.4, NR2F2 inh 47.3 | Gal4-VP16 ctr 20.7 | COUP-TFII conf inactive
CCN(CC)CCNc1ccc(CO)c2oc3cc(Cl)ccc3c(=O)c12	none (no result: Gli-Sufu antag)
C=CCSc1nc2ccccc2n1C(=O)/C=C/c1cc(OC)c(OC)c(OC)c1	NR2F2 inh 46.0 | Gal4-VP16 ctr 16.5 | COUP-TFII conf 71.1
CCN=C1NC(c2cccc(Cl)c2)C(C(=O)OC)=C(C)N1Cc1ccccc1C(F)(F)F (stereo not drawn)	none (no result: NCOA1 inh, SRC3 inh, NR5A2 inv ag, Gli-Sufu antag)
